In the library only some 4.6% were active in any assay of this set; here they are far more common.
TRHR enhancer-1 = allosterically enhances the human TRH receptor; TRHR cells, fluo-8 calcium fluorescence, EC20 TRH enhancement; enhancement, % at 2 µM; 0.66% of 360,000 active; in the data active means enhancement above about 30%; further: 0% is about no effect
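Enhancer read-out: after compound pinning and an initial kinetic agonist-mode read, an EC20 of TRH (10 nM final) was injected and fluo-8 calcium signal (Ex 480/Em 530) followed at 1 s/cycle for 100 cycles in TRHR-expressing cells.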
D1 ag = activates the human D1 dopamine receptor. activation, % at 2 µM. 1% of 360,000 active. HEK293 T-REx D1 cells, calcium flux, agonist mode; further: 0% is about no effect
Target sequence (P21728 whole entry, looked up): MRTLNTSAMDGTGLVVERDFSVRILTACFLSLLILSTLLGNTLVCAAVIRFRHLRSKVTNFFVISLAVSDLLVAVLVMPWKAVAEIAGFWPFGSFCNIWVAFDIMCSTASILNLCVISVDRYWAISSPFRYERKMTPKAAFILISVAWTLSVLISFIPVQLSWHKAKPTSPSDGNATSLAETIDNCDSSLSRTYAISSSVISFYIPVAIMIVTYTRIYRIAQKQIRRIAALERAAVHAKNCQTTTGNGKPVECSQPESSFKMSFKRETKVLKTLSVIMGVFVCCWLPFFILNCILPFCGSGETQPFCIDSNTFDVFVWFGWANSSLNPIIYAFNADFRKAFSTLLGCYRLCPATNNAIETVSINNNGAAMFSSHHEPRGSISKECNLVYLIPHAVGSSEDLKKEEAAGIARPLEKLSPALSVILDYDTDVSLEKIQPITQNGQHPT
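Agonism was scored from calcium flux recorded over 180 s (1 read/s) after pintool compound addition, following a 10-cycle baseline. Cells were inducible force-coupled HEK293 TREx D1, plated overnight at 30 C and loaded with no-wash calcium dye.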
D1 antagonist = blocks dopamine activation of the human D1 receptor; P21728; HEK293 TREx D1 cells, calcium flux, dopamine EC80; stronger effect = lower value; activity change, negative = inhibition, % at 10 µM; 3.2% of 360,000 active; AID 504652; in the data active means activity change below about -30%; further: on the % scale 0 is the no-effect control and ±100 the full control effect
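Cells carrying a force-coupled, tetracycline-inducible human D1 receptor report calcium flux. Each well gets a 10 s baseline, compound with 180 s monitoring, then an EC80 dopamine stimulus with a second 180 s kinetic read.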
D1 PAM = potentiators of human D1 dopamine receptor | HEK293 TREx D1 cells, calcium flux, dopamine EC20 potentiation | AID 504651 | potentiation, % at 10 µM | 0.036% of 360,000 active; in the data active means potentiation above about 30%; further: 0% is about no effect
TRHR agonist-1 = agonists of human TRH receptor; activation, % at 2 µM; 0.18% of 360,000 active; P34981; TRHR cells, calcium flux fluo-8, FDSS agonist mode; further: 0% is about no effect
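TRHR-expressing cells loaded with fluo-8 calcium dye; 23 nL library compound pin-transferred, kinetic FDSS fluorescence (Ex 480/Em 530) recorded about 180 s for agonist-induced calcium release, before a 10 nM TRH EC20 addition for potentiator mode.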
TRHR enhancer-2 = human TRH receptor allosteric enhancement confirmation; shares compounds with TRHR enhancer-1; TRH receptor cell assay, enhancer confirmation qHTS; activity change, negative = inhibition, % at 46.1 µM; 970 tested, under 10 active; active means well fitted curve in the direction sought with a large enough effect; inconclusive means small, poorly fitted or top-dose-only effect, or another doubt; inactive means no such curve, though single readings can be large; an effect the other way counts as inactive or inconclusive;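 further: compound effect scored on response to added TRH at EC20 of 10 nM; 0% is about no effect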
TRHR agonist-2 = human TRH receptor agonism confirmation; shares compounds with TRHR enhancer-1; TRHR-expressing cells, agonist activation read-out; Potency, µM (series often up to 46.1 µM), for the others: at the top dose activation, actives largely listed as activators; 8% of 970 active; active means well fitted curve in the direction sought with a large enough effect; inconclusive means small, poorly fitted or top-dose-only effect, or another doubt; inactive means no such curve, though single readings can be large; an effect the other way counts as inactive or inconclusive; further: potency means the concentration at half of the fitted maximal effect; 0% is about no effect; nearly all actives have a fitted effect of over 75% in size
* = called active by the depositor; ? = inconclusive; . = no result shown. Unless noted, no stated cut-off is given here; in the data, active means activation above about 30%; inactive means the rest.

SMILES | TRHR enhancer-1 | D1 ag | D1 antagonist | D1 PAM | TRHR agonist-1 | TRHR enhancer-2 | TRHR agonist-2
COc1ccc(N=Cc2c(O)n(-c3ccc(C)cc3)c(=O)[nH]c2=O)cc1 | 51* | 2 | 2 | -1 | 0 | ? | 2%
Cc1cccc(C2CC(=O)Oc3c2c(=O)oc2ccccc32)c1 (centres undefined) | 6 | 0 | 9 | 2 | -2 | . | .
CCCCn1c(O)c(/C=C/C=Nc2ccccc2)c(=O)[nH]c1=O | 24 | 71* | 2 | -3 | 41* | 5 | 16µM*
COC(=O)C1=C(c2ccc(F)cc2OCc2ccccc2)C[C@@H]2CC[C@H]1N2C(=O)N1CCOCC1 | 8 | -5 | . | -3 | -1 | . | .
O=C1NC(=S)N(c2ccccc2)C(=O)/C1=C/c1ccco1 | -6 | 2 | -28 | -4 | 1 | . | .
CC(C)N1CCN(Cc2c[nH]c3ccccc23)CC1CCO (centres undefined) | 58* | 3 | 2 | 3 | 1 | -1 | 5%
CC1(C)OC(c2ccccc2)=C/C(=C/C=C2C(=O)NC(=O)NC2=O)O1 | 15 | 52* | -5 | -1 | 30 | -6 | ?
Cc1c(CC(=O)N2C[C@H]3C[C@@H](C2)c2cccc(=O)n2C3)c(=O)oc2c(C)c(O)ccc12 | -2 | 1 | 4 | 1 | 0 | . | .
O=C1NC(=O)N(c2ccccc2)C(=O)/C1=C/c1ccc(Sc2ccccc2)o1 | -2 | 0 | 8 | 1 | 2 | . | .
CCNCC(O)c1cccc(O)c1 (centres undefined) | 25 | 3 | 21 | -2 | 0 | . | .
COc1ccc(-n2c(-c3ccccc3Br)nc3ccccc3c2=O)cc1 | 48* | 0 | -17 | 3 | 0 | -7 | 2%
COc1ccc(NC(=O)CCc2nc(C3=CCN(Cc4cccc(Cl)c4)CC3)no2)cc1OC | -2 | 8 | -9 | -2 | 0 | . | .
C=CCn1c(O)c(C=Nc2ccc(OC)cc2C)c(=O)[nH]c1=O | 1 | 0 | -5 | -4 | 29 | -2 | 0%
Cc1oc(-c2ccc(Cl)cc2)nc1CN1C(=O)CN=C(c2ccccc2)c2cc(Cl)ccc21 | -7 | 17 | -7 | -1 | 0 | . | .
O=C(Cn1cc(C(=O)c2ccccc2)c2ccccc21)NCc1ccco1 | 56* | 7 | -17 | -5 | -2 | -9 | 1%
CN1CC=C2C(C#N)=C(N)C(C#N)(C#N)C(c3ccncc3)C2C1 (centres undefined) | 9 | 16 | 3 | -4 | 27 | -4 | ?

Screening data deposited in PubChem BioAssay by National Center for Advancing Translational Sciences (NCATS).
